Inconclusive results are not listed. A call without a number means that no potency is given here. The source made the active and inactive calls. The call rests on the fitted dose curve; in most records, active means well fitted cell-killing curve with a large enough effect; inconclusive means small, poorly fitted or top-dose-only effect, or effect the other way; inactive means flat fitted curve, though single readings scatter.
Test: Compound cytotoxicity measured by an ATP content assay as a counter-screen for lead compounds in human astrocytoma cell line (SNB-19)
Details: SNB-19 astrocytoma viability, ATP luminescence; series mostly up to 46.1 µM
Procedure: National Center for Advancing Translational Sciences [NCATS] Johns Hopkins University School of Medicine Florida State University Assay Overview: Many compounds can cause cytotoxicity at high compound concentrations. […] The compound cytotoxicity may also cause side effects or toxicity in human. Thus, the compound cytotoxicity needs to be measured in each cell type and each compound incubation time - same as these in the compound screening assay. The compound cytotoxicity can be measured by cell viability assays such as the ATP content assay. We use an ATP content assay kit for cell viability measurement. It measures ATP content (level) in human astrocytoma cell line (SNB-19) using a luminescence readout that is proportional to viable cell numbers. Decrease in the luminescence signal after the compound treatment indicates reduced cell viability and cell death caused by compound treatment.
Assay Protocol Summary: The medium for SNB-19 cells is composed of RPMI 1640 (ATCC, Cat.# 30-2001), 10% fetal bovine serum (FBS) (GE healthcare Life Sciences, Cat.# SH30071.03), and 1% Pen/Strep (Gibco, Cat.# 15140-122). The ATP content assay kit (PerkinElmer, Cat.# 6016731) was used to determine cell viability. The reagent was reconstituted and prepared as described by the manufacturer. Cells were seeded in 384- or 1536-well assay plates and cultured at 37 C with 5% CO2 for 16 to 20 hours. The typical cell seeding density in the 1536-well plate assay is 250 cells/well in 3ul medium for SNB-19 cells in tissue culture treated plates. Compounds were added to cells and incubated for a specific time such as 6, 24, or 72 hours before addition of the reagent mixture of the ATP content assay kit at 1:1 ratio. After incubation at room temperature for 10 minutes, the luminescence intensity in assay plates was measured using a ViewLux plate reader (PerkinElmer). […] The percentage inhibitions of the decreased cell viability by small molecules were then calculated that indicate compound cytotoxicity.

SMILES | Potency
CC[n+]1c(-c2ccccc2)c2cc(N)ccc2c2ccc(N)cc21 | inactive
CC(C)[C@H]1C(=O)N[C@H](CO)Cc2c[nH]c3cccc(c23)N1C | inactive
O=C1C=CC[C@@H]2[C@H]3CCCN4CCC[C@@H](CN12)[C@@H]34 | inactive
Oc1ccc([C@H]2CNCc3c2ccc(O)c3O)cc1O | inactive
CC(C)N[C@@H]1CCn2c(=O)[nH]c3cccc(c32)[C@@H]1O | inactive
Cc1ccc([N+](=O)[O-])[c]2c1[O][Hg]2 | 5.48 µM (active)
CC(O)CN1CCN(CC(=O)[O-])CCN(CC(=O)[O-])CCN(CC(=O)[O-])CC1.[Gd+3] (centres undefined) | inactive
O=S(=O)(CC1CS1)c1ccc(Oc2ccccc2)cc1 (centres undefined) | inactive
COP(=S)(OC)SCN1C(=O)c2ccccc2C1=O | inactive
CN1CC[C@@]2(C)c3cc(OC(=O)Nc4ccccc4)ccc3N(C)[C@@H]12 | inactive
O=C1CCC[C@@H]2[C@H]3CCCN4CCC[C@@H](CN12)[C@@H]34 | inactive
COc1cccc2c1C(=O)c1c(O)c3c(c(O)c1C2=O)C[C@@](O)(C(=O)CO)CC3OC1CC(N2CCOC(OC)C2)C(O)C(C)O1 (some centres undefined) | inactive
S=C(SSC(=S)N1CCCCC1)N1CCCCC1 | inactive
CC(C)[N+](C)(CCC(C(N)=O)(c1ccccc1)c1ccccc1)C(C)C | inactive
